# Results from PubChem BioAssay (NCATS).
# Records with an inconclusive call do not appear. Unmarked numbers belong to inactive results. Calls come from the whole dose curve; as a rule, active = well fitted inhibition curve with a large enough effect; inconclusive = small, poorly fitted or top-dose-only effect; inactive = flat fitted curve, though single readings scatter.
# System: astro (control astrocytes)
# Assay: Drug repurposing screens with cells derived from glioblastoma tumor samples (AID 1345199); note: nearly all actives have a fitted effect of over 40% in size
# Conditions: viability, ATP luminescence, 48 h; series mostly up to 45.9 µM; activity, negative = cell killing: at the top concentration
# How it was run: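 Four patient lines of CD133+ GBM neurospheres were screened at several concentrations; hits were retested in those lines plus three slower-growing GBM lines, using 48-hour treatment and ATP-based viability.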
# % is set by controls: 0 for no effect and ±100 for the full control effect.
row,SMILES,"activity, negative = cell killing"
1,Clc1ccc(C(Cn2ccnc2)OCc2csc3c(Cl)cccc23)c(Cl)c1 (stereo unspecified),-11.5% [at 21.2 µM]
2,CC[C@H]1[C@@H]2C[C@H]3[C@@H]4N(C)c5ccccc5[C@]45C[C@@H](C2[C@H]5O)N3[C@@H]1O (stereo partly specified),-12.2% [at 21.2 µM]
3,C[N+]1(C)CCCCC1COC(=O)C(O)(c1ccccc1)c1ccccc1 (stereo unspecified),-20.7%
4,O=C(CCl)c1ccc(Oc2ccc(C(=O)CCl)cc2)cc1,-9.89%
5,CN[C@H]1C[C@@H](N)[C@H](O)[C@@H](O[C@@H]2O[C@H](CO)[C@H](O)[C@@H]3OC4(O[C@H]23)O[C@H](C(N)CO)[C@H](O)[C@H](O)[C@H]4O)[C@@H]1O (stereo partly specified),-18.2%
6,O=C1CCCCC1CN1CCCCC1 (stereo unspecified),-14.6%
7,C[C@@H]1[C@@H]2Cc3ccc(O)cc3[C@@]1(C)CCN2CC1CC1,-12.6%
8,CCOP(=O)(OCC)O/C(=C/Cl)c1ccc(Cl)cc1Cl,-28.5%
9,Clc1ccc(C2(Cn3cncn3)OCCO2)c(Cl)c1,-8.21%
10,O=c1[nH]cc(N(CCCl)CCCl)c(=O)[nH]1,-13.8%
11,CC(=O)OC1CN2CCC1CC2 (stereo unspecified),-3.98%
12,O=C1CN(O)C(c2ccccc2)=c2cc(Cl)ccc2=N1,-9.1%
13,O=C(NC(=O)c1c(F)cccc1F)Nc1ccc(Cl)c(Oc2ncc(C(F)(F)F)cc2Cl)c1,-28.5%
14,O=C(NCNC(=O)NC1C(=O)NC(=O)N1CO)NC1C(=O)NC(=O)N1CO (stereo unspecified),7.81%
15,Cc1cccc(C(C)c2cnc[nH]2)c1C (stereo unspecified),-16%
16,CCNC1(c2cccs2)CCCCC1=O (stereo unspecified),-16.5% [at 21.2 µM]
17,C[C@@H](Cc1ccccc1)N(C)C,-11.1%
18,C#CC(C)(O)CC (stereo unspecified),-13.2%

row,SMILES,"activity, negative = cell killing"
1,CCCC(C)C1(CC)C(=O)NC(=O)NC1=O (stereo unspecified),-17%
2,C[C@]12CCC(=O)C=C1C=C[C@@H]1[C@@H]2CC[C@@]2(C)[C@H]1CC[C@@]2(O)CCC(=O)O,-11.8% [at 21.2 µM]
3,C=CCC1(C(C)CCC)C(=O)N=C(S)NC1=O (stereo unspecified),-19.1%
4,CN(C)CCCCCCN(C)C (tested in a mixture with another compound),-11.8%
5,C[C@]12CC[C@H]3[C@@H](CCC4=C(O)C(=O)CC[C@@H]43)[C@@H]1CC[C@@H]2OC(=O)CCC1CCCC1,-18.3%
6,CC(=O)O[C@H]1CC[C@H]2[C@@H]3CCC4=CC(=O)CCC4=C3C=C[C@]12C,-18.6%
7,CCCCNCC(O)c1ccc(O)cc1 (stereo unspecified),-19.5%
8,Cc1ccccc1-n1c(CF)nc2ccc(N)cc2c1=O,-11%
9,C[C@]12CC[C@H]3[C@@H](CC[C@@]45O[C@@H]4C(O)=C(C#N)C[C@]35C)[C@@H]1CC[C@@H]2O,-17%
10,c1ccc2sc(SNC3CCCCC3)nc2c1,-25.9%
11,C=CCN1CC[C@]23c4c5ccc(O)c4O[C@H]2[C@@H](O)C=C[C@H]3[C@H]1C5,-11.6%
12,C=CCN(C1=NCCN1)c1c(Cl)cccc1Cl,-16.9%
13,O=P(O)(O)C(Cl)(Cl)P(=O)(O)O,4.38%
14,CCC1(CC)C(=O)NC(=O)N(C)C1=O,-15.3%
15,COC(=O)[C@@H]1[C@H]2CC[C@@H](C[C@H]1OC(=O)c1ccccc1)N2C,-10%
16,CCC(=O)O[C@]1(c2ccccc2)CCN(C)C[C@H]1C,-17%
17,CC(Cc1ccccc1)NC=O (stereo unspecified),-22.2%
18,NCC(O)c1cccc(O)c1 (stereo unspecified),-4.76%
